# The panel holds about 83,000 compounds, 20% with a hit somewhere; the sample as a whole holds those more often.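 Testing used 96-well plates and a 48-hour single-concentration exposure. Example: -40 means 40% of the starting cells died.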 Values without a mark were called inactive. Activity calls are given as the source filed them. How the source made its calls: active means growth percent below 10; inactive means the rest.
# System: RXF 393 renal
# Test: NCI-60 one-dose screen, 48 h (100 = growth as untreated, 0 = no growth, -100 = all killed)
# Conditions: 10 µM unless noted
row,SMILES,growth
1,CN1CCC(COc2cnc(-c3cccc(Cn4nc(-c5cccc(C#N)c5)ccc4=O)c3)nc2)CC1,87.7%
2,COc1cc(OC)c(/C=C/S(=O)(=O)Cc2ccc(OC)c(NCC(=O)O)c2)c(OC)c1,36.9%
3,O=C(NOC[C@H](O)CO)c1ccc(F)c(F)c1Nc1ccc(I)cc1F,2.18% (active)
4,C=CCN1C(=O)c2cccc3c(-c4ccc5c(c4)ncn5C4CCCCC4)ccc(c23)C1=O,110%
5,Cc1cc(O)cc(-c2c(-c3ccnc(-c4cccnc4)c3)cnn2C)c1,54.4%
6,O=[N+]([O-])c1cc(Br)cc2c1[nH]c1ccc(Br)cc12,43.6%
7,COc1cc2ncnc(Oc3cccc(NC(=O)Nc4cc(C(C)(C)C(F)(F)F)on4)c3)c2cc1OC,16.7%
8,CCNC(=O)Nc1nc2ccc(Oc3ccnc(C(=O)NC)c3)cc2s1,103%
9,COc1cccc2cc(-c3nc(C4CCC(C(=O)O)CC4)n4ncnc(N)c34)[nH]c12 (stereo not drawn),-23.8% (active)
10,CN1CCN(c2nc(C3=C(c4c[nH]c5ccccc45)C(=O)NC3=O)c3ccccc3n2)CC1,120%
11,Cc1cc2c(F)c(Oc3ncnn4cc(OC[C@@H](C)OC(=O)[C@H](C)N)c(C)c34)ccc2[nH]1,43.8%
12,S=C(NCc1ccc2c(c1)OCO2)N1CCN(c2ncnc3c2oc2ccccc23)CC1,50.7%
13,C=C1CC[C@@H]2[C@](C)(COC(C)=O)[C@H](OC(C)=O)CC[C@@]2(C)[C@@H]1C/C=C1/C(=O)OC[C@H]1OC(C)=O,-7.35% (active)

# From PubChem BioAssay (NCI)
